Results as given in the supplement of paper PMC10849652.
Of roughly 7,900 targets only a part is listed; those with a hit were picked by preference. About 0.6% of all pairs of compound and target were hits.

Assays:
Experiment in all cases: log2 fold change, soluble protein after heating vs DMSO (PISA); higher = thermal stabilisation; K562 cells, 10 uM, 30 min; active = over 0.2 and 3.5 SD of the protein, either way, in both replicates (recomputed)
[1] = compound: CC1=C(C=C(C=C1)NC(=O)C2=CC(=CC=C2)C(C)(C)C#N)NC3=CC4=C(C=C3)N=CN(C4=O)C
Outline: (§1)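 Quantification of soluble protein used TMTpro 16plex LC-MS/MS, with channel sums equalised. Samples were the supernatant after 21,000xg for 90 min of pooled aliquots from K562 cells (2×10^6 cells/mL) treated with 10 μM compound for 30 min, heated for 3 min over 48°C-58°C, and extracted in PBS with 0.5% NP-40 at 4°C. Values, from duplicates, describe thermal stability against control samples on a log2 fold-change scale.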

[2] = compound: CC1=C(C=C(C=C1)NC(=O)C2=CC(=CC=C2)N(C)C)NC(=O)C3=CC=C(C=C3)O
Outline: as §1

[3] = compound: CC1=CC=C(C=C1)SC2=C3C=C(SC3=CN=C2)C(=O)N
Outline: as §1

[4] = compound: CC1=NC(=CC=C1)C2=C(N=C(N2)C(C)(C)C)C3=CC4=NC=CN=C4C=C3
Outline: as §1

[5] = compound: CCCCN(Cc1ccc(C(=O)NO)cc1)C(=O)Nc1ccccc1 [Nexturastat A]
Outline: as §1

[6] = compound: CCCS(=O)(=O)Nc1ccc(F)c(C(=O)c2c[nH]c3ncc(-c4ccc(Cl)cc4)cc23)c1F [vemurafenib]
Outline: as §1

[7] = compound: CCCS(=O)(=O)Nc1ccc(F)c(C(=O)c2c[nH]c3ncc(Cl)cc23)c1F
Outline: as §1

[8] = compound: CCCc1cc(C)[nH]c(=O)c1CNC(=O)c1cc(-c2ccnc(N3CCN(C)CC3)c2)cc2c1cnn2C(C)C
Outline: as §1

[9] = compound: CCN(CC)Cc1ccc2cc(COC(=O)Nc3ccc(C(=O)NO)cc3)ccc2c1 [givinostat]
Outline: as §1

[10] = compound: CCN(CCCOc1ccc2c(Nc3cc(CC(=O)Nc4cccc(F)c4)[nH]n3)ncnc2c1)CCOP(=O)(O)O [barasertib]
Outline: as §1

Measured: log2 fold change

RUFY1 (UniProt Q96T51)
inactive: [1] 0.013 | [2] -0.011 | [3] -0.022 | [4] -0.035 | [5] 0.063 | [6] 0.043 | [7] 0.059 | [8] 0.029 | [9] 0.031 | [10] 0.027

RRAGC (UniProt Q9HB90)
Chain of UniProt Q9HB90 (Q9HB90 whole entry, looked up): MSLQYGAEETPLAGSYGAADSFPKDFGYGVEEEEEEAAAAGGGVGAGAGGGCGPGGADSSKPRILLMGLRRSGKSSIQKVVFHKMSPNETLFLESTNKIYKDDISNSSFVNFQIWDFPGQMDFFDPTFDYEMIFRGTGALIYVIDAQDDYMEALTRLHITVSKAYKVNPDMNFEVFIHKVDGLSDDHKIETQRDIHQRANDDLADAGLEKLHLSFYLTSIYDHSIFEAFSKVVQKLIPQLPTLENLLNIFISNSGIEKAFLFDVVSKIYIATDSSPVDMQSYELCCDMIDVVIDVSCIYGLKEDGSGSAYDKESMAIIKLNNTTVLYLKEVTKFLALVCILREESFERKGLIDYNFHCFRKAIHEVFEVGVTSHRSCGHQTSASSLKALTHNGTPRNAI
inactive: [1] 0.005 | [2] 0.003 | [3] 0.017 | [4] 0.008 | [5] -0.07 | [6] -0.027 | [7] 0.047 | [8] -0.048 | [9] 0.052 | [10] -0.011

SEC16A isoform 5 (UniProt O15027)
inactive: [1] -0.079 | [2] -0.042 | [3] 0.036 | [4] -0.001 | [5] 0.044 | [6] 0.035 | [7] -0.031 | [8] 0.061 | [9] 0.09 | [10] 0.043

SH3GL1 (UniProt Q99961)
Chain of UniProt Q99961 (Q99961 whole entry, looked up): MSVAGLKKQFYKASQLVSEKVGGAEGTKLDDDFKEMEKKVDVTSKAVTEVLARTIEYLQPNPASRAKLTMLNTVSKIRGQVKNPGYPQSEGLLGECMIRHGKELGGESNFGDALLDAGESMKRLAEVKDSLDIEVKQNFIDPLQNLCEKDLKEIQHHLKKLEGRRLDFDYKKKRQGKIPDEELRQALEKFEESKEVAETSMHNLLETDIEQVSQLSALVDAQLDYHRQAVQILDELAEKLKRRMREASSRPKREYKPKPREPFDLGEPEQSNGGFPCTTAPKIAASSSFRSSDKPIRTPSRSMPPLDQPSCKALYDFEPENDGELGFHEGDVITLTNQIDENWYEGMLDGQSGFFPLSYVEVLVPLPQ
inactive: [1] 0.022 | [2] -0.077 | [3] 0.06 | [4] 0.021 | [5] 0.141 | [6] 0.1 | [7] 0.1 | [8] 0.037 | [9] 0.024 | [10] 0.084

RPS19 (UniProt P39019)
inactive: [1] 0.008 | [2] 0.007 | [3] -0.054 | [4] -0.009 | [5] 0.121 | [6] -0.07 | [7] -0.066 | [8] -0.039 | [9] 0.013 | [10] -0.083

SETD3 (UniProt Q86TU7)
inactive: [1] -0.008 | [2] 0.029 | [3] -0.01 | [4] 0.046 | [5] -0.024 | [6] 0.035 | [7] -0.01 | [8] 0.034 | [9] -0.037 | [10] 0.026

RPTOR (UniProt Q8N122)
inactive: [1] 0.009 | [2] 0.019 | [3] 0.027 | [4] 0.025 | [5] -0.018 | [6] 0.017 | [7] 0.09 | [8] 0.012 | [9] -0.007 | [10] -0.007

RANBP2 (UniProt P49792)
inactive: [1] 0.089 | [2] -0.07 | [3] -0.041 | [4] 0.04 | [5] 0.221 | [6] -0.086 | [7] 0.03 | [8] -0.072 | [9] 0.046 | [10] 0.036

SACM1L (UniProt Q9NTJ5)
Chain of UniProt Q9NTJ5 (Q9NTJ5 whole entry, looked up): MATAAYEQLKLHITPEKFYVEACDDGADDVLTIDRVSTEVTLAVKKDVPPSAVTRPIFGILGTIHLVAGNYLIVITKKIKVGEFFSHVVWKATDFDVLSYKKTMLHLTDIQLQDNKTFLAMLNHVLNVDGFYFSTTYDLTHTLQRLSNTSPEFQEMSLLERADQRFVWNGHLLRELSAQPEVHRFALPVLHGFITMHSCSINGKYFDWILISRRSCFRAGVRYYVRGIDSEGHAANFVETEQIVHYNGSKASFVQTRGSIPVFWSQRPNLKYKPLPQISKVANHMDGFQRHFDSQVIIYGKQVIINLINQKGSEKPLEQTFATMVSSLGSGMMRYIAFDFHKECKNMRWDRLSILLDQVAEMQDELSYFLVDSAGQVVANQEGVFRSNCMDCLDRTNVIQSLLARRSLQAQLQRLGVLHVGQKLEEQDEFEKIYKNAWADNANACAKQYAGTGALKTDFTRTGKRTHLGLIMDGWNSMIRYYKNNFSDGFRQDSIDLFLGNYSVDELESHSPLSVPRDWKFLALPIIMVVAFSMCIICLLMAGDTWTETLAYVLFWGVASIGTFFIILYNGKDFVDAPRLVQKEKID
inactive: [1] 0.08 | [2] -0.024 | [3] -0.004 | [4] 0.031 | [5] -0.03 | [6] 0.052 | [7] 0.069 | [8] 0.043 | [9] 0.028 | [10] 0.049

RBM17 (UniProt Q96I25)
Chain of UniProt Q96I25 (Q96I25 whole entry, looked up): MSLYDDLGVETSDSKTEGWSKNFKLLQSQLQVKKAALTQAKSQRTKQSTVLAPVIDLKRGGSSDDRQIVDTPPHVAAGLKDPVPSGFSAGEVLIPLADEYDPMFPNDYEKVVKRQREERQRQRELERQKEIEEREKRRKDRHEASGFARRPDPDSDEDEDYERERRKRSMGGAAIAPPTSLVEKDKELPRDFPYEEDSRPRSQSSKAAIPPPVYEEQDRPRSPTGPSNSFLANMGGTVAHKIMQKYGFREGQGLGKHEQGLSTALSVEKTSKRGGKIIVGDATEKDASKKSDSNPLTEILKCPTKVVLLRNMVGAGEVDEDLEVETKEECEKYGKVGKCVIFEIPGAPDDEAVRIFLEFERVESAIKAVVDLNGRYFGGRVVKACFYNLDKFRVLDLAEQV
inactive: [1] -0.004 | [2] -0.036 | [3] 0.057 | [4] 0.012 | [5] 0.007 | [6] 0.068 | [7] 0.118 | [8] 0.013 | [9] 0.028 | [10] 0.043

RRS1 (UniProt Q15050)
Chain of UniProt Q15050 (Q15050 whole entry, looked up): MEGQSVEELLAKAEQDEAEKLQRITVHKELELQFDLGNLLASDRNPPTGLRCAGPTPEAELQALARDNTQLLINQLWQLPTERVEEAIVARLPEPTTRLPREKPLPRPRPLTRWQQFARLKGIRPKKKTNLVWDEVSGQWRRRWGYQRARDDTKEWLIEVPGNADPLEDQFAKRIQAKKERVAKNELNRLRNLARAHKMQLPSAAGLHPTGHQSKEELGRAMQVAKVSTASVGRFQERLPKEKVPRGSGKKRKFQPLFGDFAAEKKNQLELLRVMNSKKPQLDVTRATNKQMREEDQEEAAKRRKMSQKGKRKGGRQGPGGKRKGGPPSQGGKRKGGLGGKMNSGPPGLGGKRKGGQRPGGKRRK
inactive: [1] 0.024 | [2] 0.021 | [3] -0.043 | [4] -0.163 | [5] 0.31 | [6] -0.174 | [7] -0.03 | [8] 0.104 | [9] 0.093 | [10] -0.101

RNF14 (UniProt Q9UBS8)
inactive: [1] 0.039 | [2] -0.034 | [3] 0.004 | [4] 0.05 | [5] -0.04 | [6] 0.026 | [7] 0.04 | [8] 0.029 | [9] -0.07 | [10] 0.036

RPP14 (UniProt O95059)
inactive: [1] 0.086 | [2] 0.01 | [3] -0.031 | [4] -0.015 | [5] 0.129 | [6] -0.004 | [7] 0.004 | [8] -0.037 | [9] -0.116 | [10] -0.087

SERPINA7 (UniProt P05543)
Chain of UniProt P05543 (P05543 whole entry, looked up): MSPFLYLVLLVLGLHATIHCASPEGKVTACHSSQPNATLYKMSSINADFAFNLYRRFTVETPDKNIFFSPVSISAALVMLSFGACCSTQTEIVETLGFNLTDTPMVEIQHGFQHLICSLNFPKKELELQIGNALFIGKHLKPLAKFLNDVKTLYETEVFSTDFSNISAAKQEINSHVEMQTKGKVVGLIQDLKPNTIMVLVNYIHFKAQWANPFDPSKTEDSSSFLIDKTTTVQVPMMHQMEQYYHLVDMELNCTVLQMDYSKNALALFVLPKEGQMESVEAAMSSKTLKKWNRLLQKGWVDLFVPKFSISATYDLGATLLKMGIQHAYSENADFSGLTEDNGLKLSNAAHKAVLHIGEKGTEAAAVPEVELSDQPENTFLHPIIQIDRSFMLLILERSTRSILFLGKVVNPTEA
inactive: [1] -0.121 | [2] 0.496 | [3] 0.067 | [4] -0.021 | [5] 0.086 | [6] -0.06 | [7] -0.271 | [8] -0.349 | [9] -0.043 | [10] -0.127

RAD51 (UniProt Q06609)
inactive: [1] -0.012 | [2] -0.017 | [3] -0.042 | [4] -0.052 | [5] 0.001 | [6] 0.02 | [7] -0.048 | [8] 0.032 | [9] 0.179 | [10] 0.016

RPS6KA3 (UniProt P51812)
Chain of UniProt P51812 (P51812 whole entry, looked up): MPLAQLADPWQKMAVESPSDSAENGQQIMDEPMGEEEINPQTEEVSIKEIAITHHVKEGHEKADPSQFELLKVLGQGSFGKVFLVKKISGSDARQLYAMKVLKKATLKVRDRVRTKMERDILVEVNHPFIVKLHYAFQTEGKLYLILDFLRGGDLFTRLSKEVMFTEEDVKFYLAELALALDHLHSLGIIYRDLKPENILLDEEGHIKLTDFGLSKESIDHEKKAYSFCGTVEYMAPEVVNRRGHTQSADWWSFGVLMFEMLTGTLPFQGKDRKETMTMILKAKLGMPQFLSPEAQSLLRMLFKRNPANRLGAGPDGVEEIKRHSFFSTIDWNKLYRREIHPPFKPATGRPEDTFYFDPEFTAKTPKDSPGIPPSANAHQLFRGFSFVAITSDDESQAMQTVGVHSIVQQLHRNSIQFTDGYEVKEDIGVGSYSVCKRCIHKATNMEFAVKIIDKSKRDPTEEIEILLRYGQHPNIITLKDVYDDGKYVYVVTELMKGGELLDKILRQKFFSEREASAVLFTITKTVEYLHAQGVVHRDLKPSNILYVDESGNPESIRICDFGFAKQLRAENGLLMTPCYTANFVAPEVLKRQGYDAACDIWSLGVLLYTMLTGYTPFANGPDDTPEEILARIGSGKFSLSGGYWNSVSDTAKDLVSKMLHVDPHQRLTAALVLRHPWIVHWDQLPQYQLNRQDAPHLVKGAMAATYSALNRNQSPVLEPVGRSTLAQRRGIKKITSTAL
inactive: [1] -0.072 | [2] -0.157 | [3] 0.021 | [4] 0.01 | [5] 0.015 | [6] 0.001 | [7] 0.016 | [8] 0.042 | [9] -0.227 | [10] 0.06

SCAMP2 (UniProt H3BUB6)
inactive: [1] -0.349 | [2] 0.043 | [3] -0.166 | [4] -0.1 | [5] 0.12 | [6] -0.266 | [7] -0.335 | [8] -0.232 | [9] -0.024 | [10] 0.034

RALA (UniProt P11233)
Chain of UniProt P11233 (P11233 whole entry, looked up): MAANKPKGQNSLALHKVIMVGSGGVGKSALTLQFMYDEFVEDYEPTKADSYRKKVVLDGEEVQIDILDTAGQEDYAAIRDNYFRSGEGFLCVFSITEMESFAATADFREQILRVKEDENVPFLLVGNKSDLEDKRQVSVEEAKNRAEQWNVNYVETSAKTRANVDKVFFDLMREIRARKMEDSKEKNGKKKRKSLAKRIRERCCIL
inactive: [1] -0.007 | [2] -0.006 | [3] 0.02 | [4] 0.132 | [5] 0.021 | [6] -0.031 | [7] 0.05 | [8] 0.019 | [9] -0.002 | [10] -0.001

RAB5C isoform 2 (UniProt P51148)
inactive: [1] 0.069 | [2] -0.02 | [3] 0.02 | [4] 0.01 | [5] -0.029 | [6] 0.015 | [7] 0.008 | [8] -0.017 | [9] 0.006 | [10] -0.031

SH3GLB2 (UniProt Q9NR46)
Chain of UniProt Q9NR46 (Q9NR46 whole entry, looked up): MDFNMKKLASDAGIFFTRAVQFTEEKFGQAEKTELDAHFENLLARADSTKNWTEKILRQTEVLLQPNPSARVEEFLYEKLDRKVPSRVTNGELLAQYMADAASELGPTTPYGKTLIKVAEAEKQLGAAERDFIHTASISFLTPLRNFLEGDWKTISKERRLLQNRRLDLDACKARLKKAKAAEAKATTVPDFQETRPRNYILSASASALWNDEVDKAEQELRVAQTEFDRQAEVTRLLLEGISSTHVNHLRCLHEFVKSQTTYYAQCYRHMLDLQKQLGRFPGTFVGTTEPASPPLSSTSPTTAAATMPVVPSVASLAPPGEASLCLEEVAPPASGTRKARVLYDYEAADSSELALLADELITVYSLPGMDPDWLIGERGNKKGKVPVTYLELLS
inactive: [1] 0.047 | [2] -0.052 | [3] 0.025 | [4] 0.033 | [5] -0.064 | [6] 0.058 | [7] 0.058 | [8] 0.021 | [9] 0.049 | [10] 0.051

RPS4X (UniProt P62701)
inactive: [1] 0.019 | [2] 0 | [3] -0.027 | [4] -0.055 | [5] 0.214 | [6] -0.106 | [7] -0.08 | [8] 0.213 | [9] 0.021 | [10] -0.101

RPP25L (UniProt Q8N5L8)
Chain of UniProt Q8N5L8 (Q8N5L8 whole entry, looked up): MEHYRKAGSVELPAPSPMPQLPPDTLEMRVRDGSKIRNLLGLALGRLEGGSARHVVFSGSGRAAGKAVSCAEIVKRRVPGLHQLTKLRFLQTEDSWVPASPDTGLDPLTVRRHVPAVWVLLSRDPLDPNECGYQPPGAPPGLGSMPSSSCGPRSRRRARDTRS
inactive: [1] -0.028 | [2] -0.015 | [3] 0.036 | [4] 0.02 | [5] -0.01 | [6] -0.034 | [7] -0.035 | [8] -0.048 | [9] -0.073 | [10] -0.025

RSPRY1 (UniProt Q96DX4)
inactive: [1] 0.106 | [2] -0.026 | [3] -0.183 | [4] -0.035 | [5] -0.021 | [6] 0.034 | [7] -0.031 | [8] -0.107 | [9] -0.007 | [10] -0.004

RNASEH2A (UniProt O75792)
Chain of UniProt O75792 (O75792 whole entry, looked up): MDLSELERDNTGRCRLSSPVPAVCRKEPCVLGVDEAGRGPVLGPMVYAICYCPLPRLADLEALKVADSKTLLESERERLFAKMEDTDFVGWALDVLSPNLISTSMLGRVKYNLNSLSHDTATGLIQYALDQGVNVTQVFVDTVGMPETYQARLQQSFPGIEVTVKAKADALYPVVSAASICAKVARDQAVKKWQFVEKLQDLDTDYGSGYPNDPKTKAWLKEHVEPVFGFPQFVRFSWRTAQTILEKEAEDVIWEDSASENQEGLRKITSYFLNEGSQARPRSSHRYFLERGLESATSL
inactive: [1] -0.023 | [2] -0.018 | [3] 0.022 | [4] 0.046 | [5] 0.142 | [6] -0.102 | [7] -0.024 | [8] -0.063 | [9] 0.046 | [10] 0.039

RCN3 (UniProt Q96D15)
Chain of UniProt Q96D15 (Q96D15 whole entry, looked up): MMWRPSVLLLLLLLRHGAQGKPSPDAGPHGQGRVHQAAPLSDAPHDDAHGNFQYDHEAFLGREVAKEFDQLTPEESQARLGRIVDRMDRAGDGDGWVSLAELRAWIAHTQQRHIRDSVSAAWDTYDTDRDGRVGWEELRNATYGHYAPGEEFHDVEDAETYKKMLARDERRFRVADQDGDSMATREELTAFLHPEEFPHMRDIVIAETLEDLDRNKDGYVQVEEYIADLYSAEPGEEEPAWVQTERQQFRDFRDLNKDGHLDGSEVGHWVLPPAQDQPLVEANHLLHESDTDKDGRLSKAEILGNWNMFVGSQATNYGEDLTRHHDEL
inactive: [1] -0.055 | [2] 0.029 | [3] -0.028 | [4] -0.073 | [5] 0.077 | [6] -0.003 | [7] -0.053 | [8] -0.145 | [9] -0.023 | [10] -0.011

RGS10 (UniProt O43665)
Chain of UniProt O43665 (O43665 whole entry, looked up): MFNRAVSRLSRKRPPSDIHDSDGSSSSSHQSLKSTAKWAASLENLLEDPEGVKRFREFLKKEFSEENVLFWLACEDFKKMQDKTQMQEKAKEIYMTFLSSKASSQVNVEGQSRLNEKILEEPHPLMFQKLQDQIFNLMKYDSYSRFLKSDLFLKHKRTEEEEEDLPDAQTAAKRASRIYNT
inactive: [1] -0.012 | [2] -0.02 | [3] -0.02 | [4] -0.041 | [5] -0.012 | [6] 0.048 | [7] 0.034 | [8] 0.02 | [9] 0.026 | [10] 0.016

RPS3A (UniProt P61247)
inactive: [1] 0.011 | [2] 0.009 | [3] -0.081 | [4] -0.036 | [5] 0.069 | [6] -0.104 | [7] -0.095 | [8] 0.071 | [9] -0.033 | [10] -0.109

RBM22 (UniProt Q9NW64)
inactive: [1] -0.049 | [2] 0.031 | [3] -0.056 | [4] -0.014 | [5] 0.052 | [6] 0.003 | [7] -0.004 | [8] -0.038 | [9] 0.018 | [10] -0.006

SLC1A5 (UniProt Q15758)
inactive: [1] 0.007 | [2] 0.002 | [3] 0.019 | [4] -0.01 | [5] -0.053 | [6] -0.006 | [7] 0.012 | [8] -0.01 | [9] -0.022 | [10] -0.04
